Screening results deposited in PubChem BioAssay by National Center for Advancing Translational Sciences (NCATS).
Marburg entry inh: blocks Marburg virus binding to or entry into cells; Marburg virus pseudotyped entry inhibition, cell reporter; Potency, µM (doses to about 37.8 µM), hits mostly inhibitors; 300,000 tested, 1.8% active; AID 540276; calls by dose curve; tested in HEK293 cells
Lassa entry inh: Lassa virus entry inhibition. Lassa virus pseudotype entry inhibition, cell reporter. Potency, µM (doses to about 37.9 µM), most hits filed as inhibitors. 300,000 tested, 1.2% active. AID 540256; calls by dose curve; tested in HEK293 cells; also: nearly all actives have a fitted effect of over 50% in size
Pf growth 48h: inhibits P. falciparum growth in the first generation, 48 h; P. falciparum luciferase growth in erythrocytes, 48 h; Potency, µM (top dose mostly 28.7 µM), hits mostly inhibitors; 310,000 tested, 5.9% active; AID 504832
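Luciferase-expressing parasites in RBCs, 2% Hct / 0.1% parasitemia final; RPMI 1640 + 0.5% Albumax; 37 C, 5% CO2, one generation; luminescence read-out, lower signal = inhibition.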
HCV inhibitor: inhibitors of hepatitis C virus infection | 340,000 tested, 3.4% active | Huh7.5.1 HCVcc-Cre infection, luciferase reporter, 44 h | Potency, µM (top dose mostly 41.8 µM), usual class: inhibitors | AID 651820
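Whole-lifecycle infectious HCVcc-Cre system; cells 1,000/well, compound then virus (~0.5 moi) added 4 h after plating, 44 h culture. Luciferase read 15 sec following 15 min substrate incubation, room temp.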
Pf growth 96h: inhibits malaria parasite growth, 96 h. P. falciparum luciferase reporter growth, 96 h. Potency, µM (highest dose often 28.7 µM), hits mostly inhibitors. 320,000 tested, 6.9% active. AID 504834
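P. falciparum expressing integrated firefly luciferase, in erythrocytes at 2% hematocrit, 0.05% parasitemia, incubated with compounds 96 h at 37 C, 5% CO2. Growth inhibition read as loss of luminescence; two-generation exposure targets delayed-death apicoplast inhibitors.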
HCMV inh: human cytomegalovirus inhibition. activity change, negative = inhibition, % at 57.5 µM. 410,000 tested, 4.5% active. HFF cells, HCMV-luciferase reporter, 72 h; active compounds read low. AID 1259415; in the data active = activity change below about -60%; inconclusive = no clear call, values can overlap the other calls; inactive = above about -39%
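Luciferase read-out from HCMV-luciferase-infected HFFs (MOI 1 PFU/cell) 72 h post infection at 37C; compounds added after 16 h cell attachment; activity normalized between buffer-only basal and Salinomycin (10uM) inhibitor controls.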
Numbers stand for hits; 0 = inactive; ? = inconclusive; - = no result given; + = active, no number; [ ] = dose if it differs, or a comment. Compounds with a hit are over-represented: about 14% of the library has one in this group of screens. Unless noted, calls follow the shape of the dose curve; as a rule, active = well fitted inhibition curve with a large enough effect; inconclusive = small, poorly fitted or top-dose-only effect, or another doubt; inactive = no such curve, though single readings can be large or run the other way.

SMILES | Marburg entry inh | Lassa entry inh | Pf growth 48h | HCV inhibitor | Pf growth 96h | HCMV inh
CCc1nnc(NC(=O)c2ccc(S(=O)(=O)N3CCCC(C)C3)cc2)o1 (stereo not given) | - | - | ? | 0 | ? | 0
CC(=O)Nc1ccc(C2Nc3cc(C)c(C)cc3NC3=C2C(=O)CC(C)(C)C3)cc1 (stereo not given) | - | - | 0 | 0 | 8.3µM | 0
Cc1cc(NC(=O)c2cccc(S(=O)(=O)N(C)C)c2)n(-c2ccccn2)n1 | ? | 0 | - | ? | 4.65µM | 0
O=C(Nc1ccccn1)c1onc2c1CCCC2 | ? | 7.3µM | 0 | 0 | 0 | ?
O=C(C1CCC(Cn2c(=O)[nH]c3ccccc3c2=O)CC1)N1CCN(c2ccccc2)CC1 (stereo not given) | 0 | 0 | 0 | 0[8.37 µM] | ? | 0
COc1ccc(-c2noc(CCC(=O)NCCCN3CCN(c4ccccc4F)CC3)n2)cc1 | - | - | 0 | ? | 0 | -67
O=c1c2ccccc2nc(COc2ccccc2)n1/N=C/c1ccco1 | 0 | ? | 0 | 0 | 0 | 0
CC12CC3CC1C(C(=O)O2)C3C(=O)O (stereo not given) | 0 | 0 | - | 0 | - | 0
Cc1ccc(Oc2c(C(F)(F)F)oc3c(CN4CCC(C)CC4)c(O)ccc3c2=O)cc1 | 0 | 0 | - | - | - | 0
O=C1c2ccccc2NC(c2cccc([N+](=O)[O-])c2)N1O (stereo not given) | - | - | ? | ? | 8.3µM | ?
O=c1c2cnn(-c3ccccc3Cl)c2ncn1Cc1cccnc1 | 0 | 0 | ? | 0 | 13µM | 0
Cc1ccc(-n2cc(C(=O)c3cc(Cl)ccc3O)cc(C#N)c2=O)cc1 | ? | 0 | 3.3µM | ? | ? | ?
c1ccc(CN2CCN(c3nc(N4CCOCC4)c4ccccc4n3)CC2)cc1 | ? | 0 | - | ? | - | 0
COc1cc(NC(=O)Nc2nc(C(N)Cc3ccc(C(F)(F)F)cc3)cs2)cc(OC)c1OC (stereo not given) | - | - | - | - | - | 0
CC(C)Oc1ccc(C(=O)Nc2nnc(SCC(=O)N3CCOCC3)s2)cc1 | ? | 2.8µM | ? | 0 | 0 | 0
CCOC(=O)[C@]12CCC=C1N(Cc1ccc(Cl)cc1Cl)C(=O)[C@H](CC(=O)N1CCCCC1)C2 | - | - | - | - | - | 0
S=c1[nH]nc(-c2ccncc2)n1/N=C/C(Cl)=C\c1ccccc1 | - | - | ? | 0 | 0 | -87.4
O=C(NN=Cc1ccccc1Cl)C(=O)Nc1cccc(C(F)(F)F)c1 | - | - | - | - | - | 0
Cc1cccc(-n2ncc3c2CCCC3NC(=O)Cc2c(C)noc2C)c1C (stereo not given) | - | - | ? | 8.9µM | 0 | ?
COc1cc(OC)c(N(C)S(=O)(=O)c2cccc(C(=O)OCC(=O)N(C)C3CCCCC3)c2)cc1Cl | ? | ? | - | 0 | - | 0
Cc1ccc(C(=O)OCC(=O)N2c3ccccc3NC(=O)C2(C)C)cc1S(=O)(=O)N1CCCCC1 | ? | 0 | - | ? | - | 0
Cc1c(CN2CCCC(C(=O)Nc3cccc(-n4cccn4)c3)C2)cnn1C (stereo not given) | - | - | 0 | ? | 13µM | 0
Cc1ccc(-n2nc(CO)c(C(=O)NC(C)c3ccccc3)n2)cc1C (stereo not given) | 0 | ? | - | - | - | -63.2
Cc1c(NC(=O)Nc2ccc(C(C)(C)C)cc2)c(=O)n(-c2ccccc2)n1C | 0 | 0 | 0 | 0 | 0 | 0
C/C=C(/C)C(=O)O[C@@H]1[C@H](OC(=O)C=C(C)C)c2c(ccc3ccc(=O)oc23)OC1(C)C | 0 | 0 | ? | 0[8.37 µM] | ? | 0
SMILES | Marburg entry inh | Lassa entry inh | Pf growth 48h | HCV inhibitor | Pf growth 96h | HCMV inh
COc1ccc(CN2CCNC(=O)C2CC(=O)N(C)Cc2nccs2)cc1OC (stereo not given) | 0 | ? | 0 | 0 | 9.28µM | 0
CC(C)NC(=O)CSc1nnc(-c2ccc(F)cc2)c2ccccc12 | - | - | ? | 0 | 0 | ?
COc1ccc(OCCSc2nnc(-c3ccoc3C)n2C)cc1 | 0 | 0 | 8.3µM | 0 | ? | 0
Oc1cccc(Nc2cc3[nH]c(-c4ccccc4)cc3cn2)c1 | - | - | - | - | - | -87
CCCCNC(=O)C(c1ccc(OCC(=O)OC)c(C(=O)OC)c1)N(CCc1c[nH]c2ccccc12)C(=O)CCCCCN1C(=O)NC(c2ccc(-c3ccccc3)cc2)C(C(=O)OCc2ccccc2)=C1C (stereo not given) | - | - | 2.3µM | - | 2.9µM | -
Cc1ccc(CN2CCN(CC(=O)Nc3ccc(C)c(C)c3)S2(=O)=O)cc1 | - | 0 | - | - | - | +
CCOc1c(S(=O)(=O)NC2CC(C)(C)NC(C)(C)C2)ccc(Cl)c1Cl | 10µM | 0 | 0 | ? | ? | 0
Cc1cc(CN(C)C(=O)CC2C(=O)NCCN2Cc2ccc(F)c(F)c2)on1 (stereo not given) | 0 | 0 | 0 | 0 | 0 | 0
COc1cccc(/C=C2\Sc3ccc(C(=O)NCc4cccnc4)cc3N(C)C2=O)c1 | ? | 0 | ? | ? | 0 | 0
COc1ccc(-c2csc(CCn3nc(C)cc3C)n2)cc1 | ? | ? | 0 | ? | 0 | 0
Cn1c(NCc2cccc(Cl)c2)nc2ccccc21 | 0 | 0 | - | - | - | 0
COc1ccc(-c2noc(C3CCCN(C(=O)Nc4ccccc4)C3)n2)cc1 (stereo not given) | - | - | 0 | ? | 0 | 0
CCC(C)N(CCNC(=O)CC1Oc2ccccc2NC1=O)C1CCCCC1 (stereo not given) | - | - | - | 0 | ? | 0
COc1ccc(C(C)=O)cc1CN1C(=O)NC2(CCCCCC2)C1=O | 0 | 0 | 0 | 0 | - | 0
O=C(CSc1nnc(-c2cnccn2)n1Cc1ccco1)c1ccc2ccccc2c1 | 0 | 0 | 0 | 0 | 10µM | 0
Cc1ccc(S(=O)(=O)N(CC(=O)N2CCCC2)C2CCCCC2)cc1 | 0 | 0 | ? | 0 | 12µM | 0
Fc1ccc(-c2ncn(C3CCNCC3)c2-c2ccnc(Oc3ccc(Oc4ccccc4)cc3)n2)cc1 | - | 13µM | - | - | - | -
CCN1CCN(Cc2ccc(NC(=O)c3ccc(C)c(NC(=O)C[C@@H]4NC(=O)[C@H](Cc5ccccc5)NC4=O)c3)cc2C(F)(F)F)CC1 | - | - | ? | 0 | ? | 0
CN(C)S(=O)(=O)c1ccc(C(=O)Nc2nc3ccccc3[nH]2)cc1 | 0 | - | 0 | 0 | 0 | 0
Cc1cccc(C(=O)NC2CC3CCCC(C2)N3S(=O)(=O)c2ccccc2)c1 (stereo not given) | ? | 13µM | - | ? | ? | 0
COc1ccc(CNC(NC(=O)c2ccccc2)(C(F)(F)F)C(F)(F)F)cc1 | 0 | ? | 11.7µM | ? | ? | 0
COc1ccc(Cl)cc1NC(=S)NCCC(c1ccccc1)c1ccccc1 | 0 | 0 | ? | ? | ? | 0
COc1ccccc1Nc1nc(N)nc(CN2CCN(Cc3ccc4c(c3)OCO4)CC2)n1 | 0 | 0 | ? | 0 | 0 | 0
CCOC(=O)CNC(=O)Nc1cc(C(=O)NCc2ccc(C(C)C)cc2)ccc1N1CCCC1 | - | 0 | - | - | - | 0
COc1ccc2c(c1)CCc1c(C(=O)Nc3c(C)nn(Cc4ccc(Cl)cc4)c3C)noc1-2 | 0 | 0 | - | - | - | -79
CC1(C)CC(NC(=O)CCc2nnc(CCCCc3ccccc3)o2)CCO1 (stereo not given) | - | - | 0 | 0 | 10.4µM | 0
